# Experimental data from PubChem BioAssay (NCI).
# About 79,000 compounds went through this panel and 15% of them were active in at least one assay; those are over-represented in the sample as a whole. The source made the active and inactive calls. No stated cut-off is given here; in the data, active means growth inhibition above about 70%; inactive means the rest.
# Tests used:
# [1] = NCI Yeast Anticancer Drug Screen. Data for the rad50 strain (AID 155);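 further: 0% = growth of vehicle-only cultures of the same strain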; conditions: S. cerevisiae rad50 strain growth inhibition; at 50.0 µM; hits give high values
# In short: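 Growth of the mutant yeast was measured after compound exposure and referenced to vehicle-treated cultures.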
# [2] = NCI Yeast Anticancer Drug Screen. Data for the mec2-1 strain (AID 157); conditions: S. cerevisiae mec2-1 strain, at 50.0 µM, hits give high values
# In short: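 Compounds were applied to mec2-1 yeast cells. Their growth was then compared with that of vehicle-treated cultures to give growth inhibition.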
# [3] = NCI Yeast Anticancer Drug Screen. Data for the sgs1 mgt1 strain (AID 161);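 further: 0% = growth of cultures given vehicle only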; conditions: S. cerevisiae sgs1 mgt1 strain, at 50.0 µM, hits give high values
# In short: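 Compounds are added to genetically altered yeast, and growth is compared with cultures given vehicle alone to give percent inhibition.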
# [4] = NCI Yeast Anticancer Drug Screen. Data for the cln2 rad14 strain (AID 165);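 further: 0% = growth equal to vehicle treated cultures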; conditions: S. cerevisiae cln2 rad14 strain, at 50.0 µM, hits give high values
# In short: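 Strain: cln2 rad14 yeast, altered in cell cycle control and DNA damage repair. Read-out: growth inhibition vs vehicle.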
# [5] = NCI Yeast Anticancer Drug Screen. Data for the bub3 strain (AID 167); conditions: S. cerevisiae bub3 mutant strain, at 50.0 µM, hits give high values
# In short: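 Whole-cell yeast assay. The mutant strain was incubated with compounds, and growth inhibition was determined by comparison with vehicle-treated cells.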
# [6] = NCI Yeast Anticancer Drug Screen. Data for the mlh1 rad18 strain (AID 175); conditions: S. cerevisiae mlh1 rad18 strain growth inhibition; at 50.0 µM; hits give high values
# In short: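 A repair-deficient yeast strain is exposed to test compound, and growth is scored relative to vehicle-treated controls.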
Structure (SMILES),growth inhibition [1],growth inhibition [2],growth inhibition [3],growth inhibition [4],growth inhibition [5],growth inhibition [6]
[CH3][Sb]1([Cl])[CH2]CCC[CH2]1,0.5% (inactive),32.9% (inactive),11.1% (inactive),-6.1% (inactive),32% (inactive),36.2% (inactive)
CC[N+](CC)(CC)CC.[C-]#[O+].[C-]#[O+].[C-]#[O+].[Cr+4].[c-]1[c-][c-][cH-][c-]1,11.3% (inactive),12.4% (inactive),8.75% (inactive),-10.8% (inactive),6.65% (inactive),-5.8% (inactive)
CC1=C(C)C(=O)O[C@@H]([C@](C)(O)[C@]2(O)CC[C@@]3(O)[C@@H]4C[C@H](O)[C@]5(O)[C@@H](O)C=CC(=O)[C@]5(C)[C@H]4CC[C@]23C)C1,21.9% (inactive),11.2% (inactive),7.1% (inactive),23.2% (inactive),9.5% (inactive),-52.8% (inactive)
COc1ccc2c(c1)CC1N(C)CCC13CCCCC23 (centres undefined),41.8% (inactive),19.5% (inactive),-1.2% (inactive),2.1% (inactive),-11.4% (inactive),-70.4% (inactive)
CCCCC1(CCC)C(=O)NC(=O)NC1=O,9.8% (inactive),9.5% (inactive),1% (inactive),13.7% (inactive),1% (inactive),15.8% (inactive)
CC(C)(O)[C@H]1[C@@H]2OC(=O)[C@H]1[C@]1(O)C[C@H]3OC34C(=O)O[C@H]2[C@@]41C (some centres undefined) (tested in a mixture with another compound),1.05% (inactive),-12.8% (inactive),19.6% (inactive),-9.25% (inactive),-12.4% (inactive),-65.3% (inactive)
O=C1Nc2ccccc2C12CNCS2 (centres undefined),5.7% (inactive),4.55% (inactive),-8.6% (inactive),-23.4% (inactive),-12.8% (inactive),8.2% (inactive)
CP1(=O)CC23CCCCC2(C1)O3 (centres undefined),2% (inactive),-29.9% (inactive),-3.3% (inactive),-44.2% (inactive),-15% (inactive),-7.9% (inactive)
CN(C(=O)COc1ccc([N+](=O)[O-])cc1Cl)c1ccc(S(=O)(=O)F)cc1,13.8% (inactive),-1.85% (inactive),-10.9% (inactive),-10.4% (inactive),1.25% (inactive),16.5% (inactive)
CCCC/C=C(/C)C1(CC)C(=O)NC(=O)NC1=O,5.05% (inactive),14.2% (inactive),-2% (inactive),-28.1% (inactive),-7.3% (inactive),4.6% (inactive)
C[N+]1=C(c2cccnc2/C=N/O)OCC1(C)C,1.3% (inactive),-19.4% (inactive),-13.7% (inactive),-5.1% (inactive),-24.4% (inactive),-33.1% (inactive)
COc1cc2c(cc1OC)C(c1ccc(O)c(O)c1)CNC2 (centres undefined),-27.8% (inactive),-7.9% (inactive),-31.1% (inactive),-10.1% (inactive),-21.1% (inactive),-5.3% (inactive)
O=C(CC(=O)C(F)(F)F)c1ccco1.[Co],-16.5% (inactive),-17.2% (inactive),-16.5% (inactive),-10.5% (inactive),-7.8% (inactive),3.55% (inactive)
CC(Cl)CN(CC(C)Cl)c1ccc2c(c1)Cc1cc([N+](=O)[O-])ccc1-2 (centres undefined),10.3% (inactive),5.7% (inactive),33.7% (inactive),25.9% (inactive),4.5% (inactive),12.7% (inactive)
N#CCc1ccccc1CC#N,20.8% (inactive),-0.65% (inactive),2.5% (inactive),-19.7% (inactive),3.9% (inactive),18.2% (inactive)
CCC[As](=O)(O)c1ccc(Cl)cc1,88.5% (active),99.5% (active),99.2% (active),73.5% (active),94.7% (active),99.2% (active)
O=C1NC(=O)C(Cc2cccc(Cl)c2)C(=O)N1,15.1% (inactive),-6.9% (inactive),-15.8% (inactive),-8.05% (inactive),0.55% (inactive),-36% (inactive)
CO/C(=N/N1CC1C(F)(F)F)c1ccncc1 (centres undefined),-34.8% (inactive),19.2% (inactive),-51.9% (inactive),11.8% (inactive),1.65% (inactive),8% (inactive)
C=CCc1cc(OC)c2c(c1OC)OCO2,6.3% (inactive),8.95% (inactive),-0.7% (inactive),2.05% (inactive),-1.9% (inactive),7.05% (inactive)
C[C@@]1(C(=O)c2ccccc2)N(c2ccccc2)[C@@]1(C)C(=O)c1ccccc1,8.9% (inactive),8.3% (inactive),4.35% (inactive),21.8% (inactive),16.1% (inactive),32.4% (inactive)

Structure (SMILES),growth inhibition [1],growth inhibition [2],growth inhibition [3],growth inhibition [4],growth inhibition [5],growth inhibition [6]
CCOP(=O)(OCC)C(O)C(C)C (centres undefined),3.5% (inactive),16.9% (inactive),5.2% (inactive),-19.8% (inactive),7.5% (inactive),0.35% (inactive)
CCCCP(=O)(CCCC)CCCC.CCCCP(=O)(CCCC)CCCC.CCCCP(=O)(CCCC)CCCC.CCCCP(=O)(CCCC)CCCC.[Mn+2].[O-][Cl+3]([O-])([O-])O,13.3% (inactive),-57.7% (inactive),-24.6% (inactive),-17.5% (inactive),-21.9% (inactive),-17.9% (inactive)
COc1ccc2nc3ccccc3c(NCCCN(C)CCCl)c2c1,67.8% (inactive),56.5% (inactive),57.8% (inactive),50.5% (inactive),-0.5% (inactive),66.2% (inactive)
NC(Cc1ccccc1)c1cccc2c1CCCC2 (centres undefined),7.35% (inactive),-7.3% (inactive),-2.55% (inactive),-21.8% (inactive),24.4% (inactive),40.5% (inactive)
O=C1CN=C(c2ccccc2)c2ccncc2N1,4.15% (inactive),4.5% (inactive),12.6% (inactive),19.1% (inactive),5.35% (inactive),28.6% (inactive)
O=Cc1ccccc1O.[La],-7.9% (inactive),-28.1% (inactive),14.1% (inactive),-5.45% (inactive),-7.7% (inactive),2.15% (inactive)
COc1ccc2[nH]c3c(c2c1)CCNC3C (centres undefined),2.3% (inactive),-12.6% (inactive),2.6% (inactive),-52.1% (inactive),5.4% (inactive),-17.3% (inactive)
O=P1(N(CCCl)CCCl)NCCCO1 (centres undefined),-8.1% (inactive),-32.2% (inactive),-6.1% (inactive),4.8% (inactive),-15.2% (inactive),-7.05% (inactive)
O=NN(c1ccccc1)c1ccccc1,12.2% (inactive),9.8% (inactive),-8.6% (inactive),-22.3% (inactive),-10.1% (inactive),34.5% (inactive)
CCOC(=O)C(Br)CBr (centres undefined),6.35% (inactive),-17.9% (inactive),4.85% (inactive),-2.3% (inactive),-16.1% (inactive),23.1% (inactive)
C[CH2][Sn]([CH2]C)([S]c1nc(O)cc(=O)[nH]1)[S]c1nc(O)cc(=O)[nH]1,32.5% (inactive),41.9% (inactive),-18.1% (inactive),7.9% (inactive),21.9% (inactive),25.1% (inactive)
CS(=O)(=O)NC(=NCCOS(C)(=O)=O)N[N+](=O)[O-],9% (inactive),-8.5% (inactive),19.4% (inactive),-6.85% (inactive),1.9% (inactive),11.8% (inactive)
[O-][Cl+3]([O-])([O-])O.[O-][n+]1c2ccccc2nc2ccccc21.[Zn+2],58.1% (inactive),36.1% (inactive),18.6% (inactive),14.8% (inactive),28.3% (inactive),41.5% (inactive)
ClCCN(CCCl)c1ccc(/C=N\N=C\c2ccncc2)cc1,4.35% (inactive),-3.95% (inactive),6.15% (inactive),-8.5% (inactive),0.95% (inactive),-1.8% (inactive)
COc1cc(N=Nc2ccc([N+](=O)[O-])cc2)ccc1N(CCCl)CCCl,-8.55% (inactive),-13.2% (inactive),-16.9% (inactive),11.2% (inactive),-10.6% (inactive),12.8% (inactive)
O=P(OCCCCCl)(OCCCCCl)C(Cl)Cl,-6.4% (inactive),-11.6% (inactive),0.65% (inactive),5.8% (inactive),4.5% (inactive),6.5% (inactive)
CCOC(=O)/C(=C\c1ccc(N(C)C)cc1)[Se]c1ccccc1,12.7% (inactive),-2.8% (inactive),-0.3% (inactive),5% (inactive),18.6% (inactive),56.4% (inactive)
Oc1ccc(Cl)c(Cl)c1,-3.45% (inactive),-32.5% (inactive),-72.8% (inactive),-3.1% (inactive),-51.5% (inactive),-13.8% (inactive)
O=C(Cl)c1ccc[nH]1,-0.95% (inactive),-13.9% (inactive),-13.7% (inactive),21.1% (inactive),-25.6% (inactive),-0.15% (inactive)
